Source: PubChem BioAssay
USP2a inh: inhibitors of human ubiquitin-specific protease USP2a | O75604 | USP2 core, Ub-CHOP2 coupled fluorogenic reporter, 485/531 | Potency, µM (series often up to 38.3 µM), inactives show at the highest dose activity change, negative = inhibition, hits mostly inhibitors | hit rate 0.01% among 330,000;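 also: potency is read from the fitted curve at half-maximal effect; plate controls were DMSO wells for no effect and full inhibition by NEM control for full effect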
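Deubiquitinase activity read as fluorescence (485/531 nm) after Ub-CHOP2 cleavage activates the enterokinase reporter on its substrate; USP2 core 10nM, Ub-CHOP2 and substrate 25nM each, 30min compound preincubation then 60min RT; data normalized to NEM, curves fitted.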
CtBP-E1A inh: blocks the CtBP interaction with E1A | AlphaScreen GST-E1A/His-CtBP binding, 1536-well; hits give low values | activity change, % (test concentration not listed) | hit rate 0.49% among 340,000 | AID 651724; in the data active = activity change below about -65%; inconclusive = mostly about -30% to -63%
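AlphaScreen with 125 nM GST-E1A and 125 nM His-CtBP (5X stocks) in Tris pH 8.0, 300 mM NaCl, BSA, Tween 20, TCEP. Compounds preincubated 2 h at 37 deg C, then glutathione donor/nickel acceptor beads added for 1 h at 37 deg C in dark.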
Eya2 inh: inhibitors of human Eya2 phosphatase activity. O00167. recombinant Eya2, OMFP fluorescence dephosphorylation (OMFP is methylfluorescein phosphate). Potency, µM (titrated, usually from 76.9 µM), for the others: at the top dose activity, negative = inhibition, actives largely listed as inhibitors. hit rate 0.006% among 330,000; also: potency is read from the fitted curve at half-maximal effect
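Eya2 (0.2 uM) preincubated 10 min at ambient with compound, then OMFP substrate added at 50 uM; 10 min reaction in 50 mM HEPES pH 7.5, 50 mM NaCl, 5 uM MgCl2, 0.05% BSA, 1 mM DTT. Fluorescence read at Ex 485/Em 525 nm.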
Six1-Eya2 blk: inhibitors of human Six1/Eya2 interaction; AID 651725; activity change, % (no concentration beside the values); Q15475+O00167; AlphaScreen GST-Six1/His-Eya2 binding, biochemical; hits give low values; hit rate 0.56% among 360,000; in the data active = activity change below about -65%; inconclusive = mostly about -30% to -63%
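Six1/Eya2 binding was read as AlphaScreen signal after compounds were pinned into GST-Six1 plus His-tagged Eya2 (5X stock 250/500 nM) in pH 8.0 Tris/NaCl/TCEP buffer, beads added, then incubated 1 h, 37 C, dark.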
RGS4 inhibitor: blocks human RGS4-accelerated GTP hydrolysis. P49798. Transcreener GDP fluorescence polarization, RGS4-accelerated GTP hydrolysis. Potency, µM (highest dose often 114 µM), for inactives: top-dose activity change, negative = inhibition, actives largely listed as inhibitors. hit rate 0.039% among 390,000. AID 504845; also: potency is read from the fitted curve at half-maximal effect; nearly all actives have a fitted effect of over 75% in size
Target sequence (P49798 whole entry, looked up): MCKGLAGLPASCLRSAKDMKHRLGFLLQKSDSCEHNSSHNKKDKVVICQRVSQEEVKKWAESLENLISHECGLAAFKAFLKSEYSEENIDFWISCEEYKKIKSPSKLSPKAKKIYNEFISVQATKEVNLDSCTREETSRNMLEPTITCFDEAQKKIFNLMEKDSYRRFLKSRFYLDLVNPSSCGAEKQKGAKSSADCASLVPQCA
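MLSMR compounds (23 nl, pin-transferred) preincubated 10 min at room temperature with a 500nM (2x) first reagent, then RGS4 at 900nM (2x) plus Transcreener GDP mix added; fluorescence polarization (620/688 nm) read before and after 90 min at 30 °C.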
PI4K2A block: inhibitors of human PI4K2A; Q9BTU6; purified PI4K2A, ADP-Glo luminescence, 1 h; hits give low values; activity change, negative = inhibition, % at 76.9 µM; hit rate 0.13% among 420,000; AID 1346378; in the data active = activity change below about -50%; inconclusive = mostly about -30% to -49%;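 also: -100% = wells without enzyme as full effect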
Target sequence (Q9BTU6 whole entry, looked up): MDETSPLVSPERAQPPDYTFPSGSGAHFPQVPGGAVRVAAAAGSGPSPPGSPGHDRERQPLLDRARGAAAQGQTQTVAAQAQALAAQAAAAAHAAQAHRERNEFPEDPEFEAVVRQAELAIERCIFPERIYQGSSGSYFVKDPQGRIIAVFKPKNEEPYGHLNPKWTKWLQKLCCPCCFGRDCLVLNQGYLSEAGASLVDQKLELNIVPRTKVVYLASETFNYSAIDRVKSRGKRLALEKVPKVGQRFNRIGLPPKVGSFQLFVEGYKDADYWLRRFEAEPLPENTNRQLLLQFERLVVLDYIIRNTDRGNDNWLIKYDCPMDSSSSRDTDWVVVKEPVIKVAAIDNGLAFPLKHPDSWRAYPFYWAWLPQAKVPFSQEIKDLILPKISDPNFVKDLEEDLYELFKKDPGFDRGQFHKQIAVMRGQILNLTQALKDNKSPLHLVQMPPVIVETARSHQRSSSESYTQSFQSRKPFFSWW
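Compounds are screened against recombinant PI4K2A using PI as substrate and ATP, the latter dispensed at 300 microM. Reactions run one hour at ambient temperature before ADP-Glo detection; full inhibition defined by wells lacking enzyme.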
Numbers without * were called inactive; u = inconclusive; x = not tested or not shown; ! = not confirmed by another sample; [ ] = another dose, or the depositor's remark. Shown are actives, neighbours in structure and some others; about 0.72% of the full set was active somewhere. Unless noted, calls follow the shape of the dose curve; as a rule, active = well fitted curve in the direction sought with a large enough effect; inconclusive = small, poorly fitted or top-dose-only effect, or another doubt; inactive = no such curve, though single readings can be large; an effect the other way counts as inactive or inconclusive. Unless noted, % is scaled to controls: 0 for no effect and ±100 for the full control effect.

SMILES | USP2a inh | CtBP-E1A inh | Eya2 inh | Six1-Eya2 blk | RGS4 inhibitor | PI4K2A block
Cc1cccc(C)c1-n1nnnc1C1(C)CCC(=O)N1CCc1ccc(O)cc1 (stereo unspecified) | x | 2 | x | 3 | x | -5
NC1=NC(=O)/C(=C\c2ccc(O)c([N+](=O)[O-])c2)S1 | -1% | -82* | 3% | -76* | 7% | -3
O=C1CC2(CCCC2)CC(=O)N1 | x | x | x | x | x | -3
O=c1c(-c2cc(-c3ccccc3)nc3c2COc2ccc(Cl)cc2-3)coc2ccccc12 | x | x | x | x | 29% | -2
O=C(N/N=C\c1c(O)ccc2ccccc12)c1ccc(O)cc1 | 0% | u | 4% | -65* | -10% | 3
O=C(NNC(=O)c1ccccn1)c1cccc([N+](=O)[O-])c1 | 1% | -66* | 1% | -82* | 1% | -6
O=C(CNC(=O)c1ccccc1O)N/N=C/c1cc(Br)ccc1OC(=O)/C=C/c1ccco1 | -1% | -95* | 7% | -85* | u | 8
COc1ccc(OC)c(NC2=NC3(CCCC3)N=C(N)N2)c1 | 2% | u | -5% | -68* | -22%[56.9 µM] | 0
CCn1c(CCC(N)=O)nnc1SCC(=O)c1cc(C)n(C2CC2)c1C | 5% | x | 3% | -5 | -9% | -53*
CC(C)[C@H](NC(=O)c1ccccc1Cl)C(=O)Nc1nc(-c2ccccn2)cs1 | -11% | -83* | -12% | -80* | -8% | -2
COc1ccc(-c2n[nH]c3c2cnc2cc(OC)c(OC)cc23)cc1 | x | x | x | x | -33% | 4
COC(=O)c1ccc(Cn2ccc3ccc(-c4ccc5ccn(Cc6ccccc6)c5c4)cc32)cc1 | x | x | x | x | x | 3
O=C(N/N=C/c1cccc(Oc2ccccc2)c1)c1cccc(Br)c1 | -1% | 6 | -11% | 0 | 1% | -7
COc1ccc(CC(N)c2csc(Nc3ccccn3)n2)cc1 (stereo unspecified) | x | -92* | x | -88* | x | -4
O=c1[nH]c(=O)c2nnc(N/N=C\c3ccc(O)cc3)nc2[nH]1 | 1% | -65* | 6% | -75* | -25% | -7
CCOc1ccc(OCCCC(=O)NNC(=O)c2ccncc2)cc1 | -1% | -4 | -11% | 2 | -6% | -3
O=C(COc1ccccc1)N/N=C/c1sc(=O)n(Cc2cccc(C(=O)O)c2)c1Cl | -2% | -7 | -1% | -7 | -26% | 1
CC(C(=O)Nc1ccc(OC(F)(F)F)cc1)N1Cc2ccccc2C1=O (stereo unspecified) | x | x | x | x | -1% | -4
Cc1ccc(C)c(NC(=O)CCC(=O)N/N=C/c2ccc[nH]2)c1 | 2% | -1 | 0% | -2 | -30% | -1
O=C1C(Nc2ccc(O)cc2)=C/C(=N/S(=O)(=O)c2cccs2)c2ccccc21 | 2% | u | -8% | -77* | -33% | u
COc1cc(/C=N/N(CCO)C2=NS(=O)(=O)c3ccccc32)cc(OC)c1OC | -1% | -90* | 4% | -66* | -12%[56.9 µM] | 14
CCCC/C=C/[C@H](c1ccccc1)[C@H](CO)Cc1ccc2ccccc2c1 | x | x | x | x | -17% | x
COc1ccc(CCn2c(N)c(S(=O)(=O)c3cccs3)c3nc4ccccc4nc32)cc1OC | 4% | 8 | 16% | -67* | -6% | 1
O=C(Nc1cc(F)ccc1F)N1CCC(CN2CCOCC2)CC1 | x | x | x | x | -8% | -2
O=C(N/N=C/c1c(O)ccc2ccccc12)c1ccc[n+](CCO)c1 | 3% | -90* | -3% | -91* | -37% | 1
SMILES | USP2a inh | CtBP-E1A inh | Eya2 inh | Six1-Eya2 blk | RGS4 inhibitor | PI4K2A block
COc1ccc(C(=O)Nc2ccc(-n3nncc3-c3ccc(OC)c(OC)c3)cc2)cc1 | x | x | x | x | -12% | -4
CN1CCN(C(c2ccc(C(F)(F)F)cc2)c2cc(Cl)c3cccnc3c2O)CC1 (stereo unspecified) | 2% | x | -2% | x | x | x
Cc1ccc(NC(=O)CN2C(=O)COc3ccc(S(=O)(=O)NC4CCCC4)cc32)cc1N(C)C | x | x | x | x | 11% | 1
O=C(CSc1nnc(SCc2cccc3ccccc23)s1)Nc1ccc(S(=O)(=O)Nc2nccs2)cc1 | x | x | x | x | x | -18
CC(C)CCNC(=O)c1ccc2c(c1)NC(=O)C(C(C)C)N2 (stereo unspecified) | x | x | x | x | 10% | 1
Cc1c(CC(=O)O)c(=O)oc2c(C)c3occ(-c4ccccc4)c3cc12 | 3% | 0 | -10% | -77* | -6% | -6
O=C(N/N=C/c1cc2c3c(c1O)CCCN3CCC2)c1ccccc1O | -2% | -66* | 12% | -90* | -33% | 0
CC(=O)N1N=C(c2ccc3nccnc3c2)CC1c1ccccc1 (stereo unspecified) | 4% | 0 | 3% | 2 | 11% | 3
O=C(N/N=C/c1cc(Cl)ccc1O)c1ccc(Br)cc1 | 2% | u | -7% | u | u | -10
Cn1cccc1/C=C1\CCc2ccccc2C1=O | -1% | u | 3% | -25 | -9% | -56*
CCOC(=O)c1c[nH]c2ccc3ccccc3c2c1=O | -1% | x | 9% | -2 | -15% | 1
Cc1cc(C(=O)N/N=C/c2cc(Br)ccc2OC(=O)c2ccccc2)n[nH]1 | 2% | -67* | -1% | u | 3% | -13
Cc1ccccc1NC(=O)CCC(=O)N/N=C/c1cc([N+](=O)[O-])ccc1O | -17% | -88* | -3% | -79* | 8% | -4
COc1ccc(Br)cc1CNc1ccc2[nH]c(=O)[nH]c2c1 | 2% | -22 | -10% | -20 | u | -2
CCC(=O)NC(c1ccc(Cl)cc1Cl)c1ccc2cccnc2c1O (stereo unspecified) | 1% | u | -3% | -80* | 21% | -4
CN(C)CCN(Cc1ccsc1)c1ccccn1 | x | x | x | x | x | 0
COc1ccc(-c2ccc(C3C(C#N)=C(N)Oc4n[nH]c(C)c43)o2)cc1 (stereo unspecified) | -1% | -67* | 23% | u | -28% | -8
CCOc1ccc(NC2=C(OC)C(=O)c3ccccc3C2=O)cc1 | 1% | u | 1% | -75* | -28% | -25
CCCCOc1cc(=O)[nH]c(=O)[nH]1 | 2% | 6 | 3% | 6 | -44% | -51*
Cc1cccc(-c2nnc(SCCC(=O)N3CCOCC3)o2)c1 | 0% | -2 | -4% | 5 | 32% | -3
COc1ccc(CN(Cc2ccccn2)C(=O)CN2C(=O)COc3ccccc32)cc1 | 6% | 1 | 4% | 1 | 9% | -3
Cc1cc(Oc2ccc(Cl)cc2)nc(-c2ccccn2)n1 | 1% | 2 | -14% | 4 | -7% | -5
Cc1oc2ccc(O)c(CN3CCCC(C)C3)c2c1C(=O)Nc1ccccc1 (stereo unspecified) | x | x | x | x | -5% | 2
CCN(CC)c1ccc(NC(=O)CN2CCN(S(=O)(=O)c3ccc(C(C)C)cc3)CC2)cc1 | x | x | x | x | 1% | 2
